Test results: PubChem BioAssay AID588852 (The Scripps Research Institute Molecular Screening Center, 2011)
The whole screen tested about 360,000 compounds, of which about 4,600 (1.3%) were called active. The entries come from a sample that favours actives as a whole. Values without a mark were called inactive.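 The calls were made as follows: active = percent inhibition above its own plate's cutoff, namely the mean of that plate's compound wells plus 3 SD; inactive = the rest.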

Target: Muscarinic acetylcholine receptor M1 (Homo sapiens) (UniProt P11229)
Sequence (P11229 whole entry, looked up): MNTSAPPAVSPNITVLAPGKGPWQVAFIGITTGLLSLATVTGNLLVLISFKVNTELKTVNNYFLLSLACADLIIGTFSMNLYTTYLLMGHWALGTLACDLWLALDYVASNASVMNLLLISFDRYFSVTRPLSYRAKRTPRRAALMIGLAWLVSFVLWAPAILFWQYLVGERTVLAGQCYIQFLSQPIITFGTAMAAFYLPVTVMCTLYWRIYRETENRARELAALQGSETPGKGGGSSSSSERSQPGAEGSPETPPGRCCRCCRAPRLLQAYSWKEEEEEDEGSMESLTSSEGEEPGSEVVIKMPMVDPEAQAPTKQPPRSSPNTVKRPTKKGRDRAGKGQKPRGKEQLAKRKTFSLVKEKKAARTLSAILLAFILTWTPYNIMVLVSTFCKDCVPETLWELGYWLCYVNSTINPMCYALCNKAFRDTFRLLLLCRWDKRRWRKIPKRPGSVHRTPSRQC
Assay: human M1 muscarinic receptor antagonists, primary screen, CHO-K1 cells, Fluo-8 calcium fluorescence, 1536-well (AID 588852);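 also: peak over basal fluorescence ratio during 140 s after agonist addition; 0% = ACh EC80 plus DMSO and 100% = DMSO alone without agonist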
Conditions: CHO-K1 hM1, Fluo-8 calcium fluorescence, ACh EC80 antagonist; at 3 µM; stronger effect = higher value

| Structure (SMILES) | inhibition |
| --- | --- |
| Cc1cc(OCCN2CCCC2)cc(C(C)C)c1 | 82.3% (active) |
| O=[N+]([O-])c1ccc(CN2CC(N3CCC(c4ccccc4)CC3)CS2(=O)=O)cc1 (stereo unspecified) | 7.07% |
| C[C@@H](C(=O)Nc1ccc2ccccc2c1)[C@@H]1C[C@@]1(C)[C@@H](NC(=O)c1cccnc1)c1ccccc1 | -3.75% |
| CCC(=C/c1sc2ccc3ccccc3c2[n+]1C)/C=C1\Sc2ccc3ccccc3c2N1C | -7.73% |
| C[C@H]([C@@H](O)[C@@H](O)[C@@H](C)C(C)(C)C)[C@H]1CC[C@H]2C3CC[C@H]4C[C@H](OS(=O)(=O)O)[C@@H](OS(=O)(=O)O)C[C@]4(C)[C@H]3CC[C@]12C (stereo partly specified) | -9.61% |
| OC(C#CCN1CCOCC1)(c1ccccc1)C1CCCCC1 (stereo unspecified) | 50.9% (active) |
| O=C(c1ccc(N2CCCC2=O)cc1)N1CCN(c2ccc(C(F)(F)F)cc2[N+](=O)[O-])CC1 | 53.8% (active) |
| COc1ccc(Cl)cc1NC(=O)CN(C)C(=O)c1cc2ccccc2cc1OC | -2.48% |
| COc1ccc(CC(=O)Nc2nc(-c3ccc(F)c(F)c3)cs2)cc1OC | 37.2% (active) |
| CCOC(=O)[C@H]1Nc2ccc(Cl)cc2[C@@H]2[C@H]1C1CC(c3ccccc31)N2C(=O)OCc1ccccc1 (stereo partly specified) | 6.68% |
| O=C(Cc1ccccc1)Nc1c(Cl)ccc2nsnc12 | -7.81% |
| CCOC(=O)Nc1ccc2c(c1)N(C(=O)CCN1CCN(CCO)CC1)c1ccccc1CC2 | 16.4% |
| COc1cc(OC)nc(N/N=C(\c2ccccc2)c2ccncc2)n1 | 1.36% |
| Cc1ccc(C(=O)NC(C)C(c2cccs2)N2CCOCC2)cc1C (stereo unspecified) | -6.99% |
| CSc1nc(C)nc(C2CC2)c1C#N | -5.81% |
| Cn1c2ccccc2c2c(C(=O)N3CCN(c4ccc(F)cc4)CC3)cn(C3CCCC3)c(=O)c21 | 29.7% (active) |
| CCOC(=O)c1ccc(NC(=O)Cn2cnc3cc(C)c(C)cc32)cc1 | 37.4% (active) |
| O=C(OCc1nnc(-c2ccccc2)o1)c1cc(=O)[nH]c2ccccc12 | -2.41% |
| CCOC(=O)c1cccc(NC(=O)CN2C(=O)C3CC=CCC3C2=O)c1 (stereo unspecified) | -6.58% |
| CC(C)(O)C#Cc1ccc(CNC[C@H]2O[C@@H](n3cnc4c(=O)[nH]c(N)nc43)[C@H](O)[C@@H]2O)s1 | 3.48% |
| CC(C)(C)Cc1c(C2CCCCC2)nc2ccc(Br)cn12 | -23.6% |
| Cc1c(CN2CCC(C)CC2)c(=O)n(-c2ccccc2)n1C | 8.27% |

| Structure (SMILES) | inhibition |
| --- | --- |
| CCOC(=O)C1=CC[C@@H](c2ccncc2)N(S(=O)(=O)c2ccc(C)cc2)C1 | 24.6% |
| CN1OC[C@@H]2CN(S(=O)(=O)c3cccc4ccccc34)[C@H](c3ccc(N4CCCCC4)cc3)C[C@@H]21 | 5.74% |
| O=C(CSc1nc2c(cnn2-c2ccc(F)cc2)c(=O)[nH]1)N1CCCCCC1 | 39.7% (active) |
| Cc1ccccc1OCC(=O)NNC(=O)c1cc(S(=O)(=O)N(C)C)ccc1N1CCCC1 | -9.89% |
| C#CC(CCN1CCCCC1)(OC)c1ccccc1 (stereo unspecified) | 93.9% (active) |
| CN1OC[C@@H]2CN(C(=O)C(C)(C)C)[C@H](c3ccc(-n4ccnc4)cc3)C[C@@H]21 | 13.8% |
| CC(C)C(c1nnnn1C(C)(C)C)N1CCN(Cc2cccnc2)CC1 (stereo unspecified) | -13.5% |
| CCCn1c(C2CCCN2c2nc(-c3ccc(C)cc3)cs2)nc2cc(Cl)c(N3CCCCC3)cc21 (stereo unspecified) | -10.7% |
| CC1(C)CC(N2CCN(C(c3ccccc3)c3ccccc3)CC2)=CC(=[N+]2CCCCC2)C1 | 72.8% (active) |
| COc1ccc(-c2[nH][nH]c(=O)c2NC(=O)c2ccc([N+](=O)[O-])cc2)cc1 | -25% |
| N/C(=N\OC(=O)Nc1ccccc1)c1ccno1 | -25% |
| CC1=C(C(=O)N(C(C)C)C(C)C)CC(CC(=O)NCC2CCCCC2)C(=O)N1Cc1ccccc1 (stereo unspecified) | -28.2% |
| Nn1c(SCC(=O)Nc2nccs2)nncc1=O | 11.7% |
| O=C(Nc1ccc(S(=O)(=O)N2CCCCC2)cc1)C1CCN(C(=O)c2ccc(F)cc2)CC1 | 9.2% |
| NC(=O)c1nsc(C(=O)N(CC(=O)NCc2ccc(F)cc2)Cc2ccco2)c1N | -9.5% |
| COc1ccccc1C(=O)NCCC(=O)NCC(c1ccco1)N1CCCCC1 (stereo unspecified) | -5.11% |
| C=C1C(=O)[C@]23C[C@H]1CCC2[C@@]1(C)C(C[C@@H]3O)[C@](C)(C(=O)O)CC[C@@H]1O (stereo partly specified) | -14.8% |
| CCCCc1nc(NCc2ccccc2)c(C#N)c2c1CCCC2 | -5.37% |
| CCn1c(CNC(=O)c2cc(OC)c(OC)c(OC)c2)cc2cc(C)ccc21 | 47.9% (active) |
| NS(=O)(=O)c1cccc(NC(=O)CC23CC4CC(CC(Br)(C4)C2)C3)c1 | 6.38% |
| Cc1cc(C)cc(NC(=O)C(c2ccccc2)N2CCN(CC(=O)N3CCCC3)CC2)c1 (stereo unspecified) | 3.45% |
| COc1ccc(-c2[nH]ncc2CN(C)Cc2cccnc2)c(F)c1 | -0.76% |

| Structure (SMILES) | inhibition |
| --- | --- |
| Cc1cc(OCCN2CCCC2)ccc1C(C)C | -3.45% |
| Cc1cccc(N2CCN(Cc3c(C)n(C)n(-c4ccccc4)c3=O)CC2)c1C | 12.1% |
| CC(C)C(=O)Nc1nnc(Sc2ccc(N(C)C)cc2)s1 | -14.1% |
| COc1cc(/C=C/C(=O)N2c3ccccc3Sc3ccc(C(F)(F)F)cc32)cc(OC)c1OC | -6.22% |
| CCN(CC(=O)NC(C)C)C(=O)c1cc(S(=O)(=O)N2CCCCC2)ccc1N1CCCCC1 | -0.72% |
| Cc1ccccc1CN1C(=O)c2ccccc2Sc2ccc(C(=O)NCCCN3CCOCC3)cc21 | -18.2% |
| CN1CCN(NC(=O)c2ccc(S(=O)(=O)N3CCCCCC3)cc2)CC1 | -2.56% |
| CCNS(=O)(=O)c1ccc(CCC(=O)N2CCN(c3cc(Cl)ccc3C)CC2)cc1 | 13.9% |
| Fc1ccccc1CCNc1nnnn1-c1ccccc1 | -15.4% |
| CN(C)Cc1c(C(=O)N/N=C/c2ccccc2OCc2ccc(F)cc2)nnn1-c1nonc1N | -17.7% |
| CN(CC(=O)Nc1ccc(S(=O)(=O)N2CCCC2)cc1)Cc1ccc(Cl)c(Cl)c1 | 34.9% (active) |
| CC(=O)Nc1ccc(S(=O)(=O)N2CCC(C(=O)NC3CC3)CC2)cc1 | -7.82% |
| O=C(CCS(=O)(=O)c1ccccc1Cl)Nc1ccc(S(=O)(=O)Nc2ncccn2)cc1 | -5.9% |
| COc1ccc(NC(=O)/C(N=Nc2cccc(S(=O)(=O)Nc3ccc(SC(F)F)cc3)c2)=C(\C)O)cc1 | -7.35% |
| COc1cccc(OCc2cc(C(=O)N3CCN(C(=O)c4ccco4)CC3)no2)c1 | -3.65% |
| CC(=O)Nc1cc(-c2ccc(N3CCN(C)CC3)cc2)cn2c(-c3ccc(F)cc3)cnc12 | -18.1% |
| CCn1ccnc1CN(C)C(=O)c1ccc2nc(Cc3ccc(OC)cc3)oc2c1 | 56.1% (active) |
| COc1cc(OC)cc(C(=O)NC(=S)N2CCN(c3ccc(C(F)(F)F)cc3[N+](=O)[O-])CC2)c1 | -3.37% |
| CCc1ccc(N2CC(C(=O)NC3=NCCS3)CC2=O)cc1 (stereo unspecified) | -11.6% |
| COc1ccc(NC(=O)C2Cc3c(-c4ccc5c(c4)OCO5)ccnc3O2)cn1 (stereo unspecified) | -14.1% |
| Cc1ccc([C@@H]2CC(=O)[C@@H]3CN(S(=O)(=O)c4ccc(C)cc4)[C@H](c4ccccc4F)C[C@@H]3N2S(=O)(=O)c2ccc(Cl)cc2)cc1 | -10% |
| COC(=O)C1=C(C)N(C)C(=O)NC1c1ccc([N+](=O)[O-])o1 (stereo unspecified) | 0.09% |

| Structure (SMILES) | inhibition |
| --- | --- |
| CCc1ccc[n+](-c2nc([O-])sc2C=O)c1 | -4.29% |
| CSc1ncccc1C(=O)N1CCCC(Nc2ccc(F)c(F)c2)C1 (stereo unspecified) | -21.9% |
| COc1ccccc1OCC(=O)Nc1c2c(nn1-c1ccc(F)cc1)CS(=O)(=O)C2 | -12.4% |
| O=S1(=O)CC(N2CCN(CCO)CC2)CN1C1CCCC1 (stereo unspecified) | -4.22% |
| CC(C)c1cccc(C(C)C)c1Nc1cn[nH]c1 | -0.55% |
| CN(CC(=O)Nc1ccc(Cl)c(C(F)(F)F)c1)C(=O)CCC(=O)c1ccccc1 | 10.7% |
| CCN(CC)S(=O)(=O)c1ccc(N(C)Cc2cccc(OC)c2OC)nc1 | 7.81% |
| CN1CCN(S(=O)(=O)c2cccc(C(=O)N3CCc4ccccc43)c2)CC1 | 6.81% |
| CC(=NNC(=O)c1ccc2nc[nH]c2c1)c1ccc(Br)cc1 | 35.2% (active) |
| Cc1cn([C@H]2C[C@H](O)[C@@H](/C=C/C(=O)NCCCc3ccccc3)O2)c(=O)[nH]c1=O | -25.2% |
| Cc1ccc(C)c(S(=O)(=O)N2CCN(CC(=O)Nc3ccc([N+](=O)[O-])cc3)CC2)c1 | 9.07% |
| COc1ccc(CCNC(=O)COC(=O)c2ccc[nH]c2=O)cc1 | -7.65% |
| FC(F)(F)Oc1ccccc1C(c1nnnn1C1CCCCC1)N1CCN(C/C=C/c2ccccc2)CC1 (stereo unspecified) | -18.7% |
| CN(Cc1ccc(C(F)(F)F)cc1)C(=O)[C@H]1O[C@@H](n2cnc3c(N)ncnc32)[C@H](O)[C@@H]1O | -26% |
| O=C(NCC1CCCO1)c1cc2c([nH]c3ccccc32)c(-c2ccc(F)cc2)n1 (stereo unspecified) | 42.6% (active) |
| CCNC(=O)COC(=O)/C=C/c1c(C)nn(Cc2cccc(OC)c2)c1Cl | -14.4% |
| Cc1cccc(NS(=O)(=O)c2ccc(C)c(C(=O)NCC(c3ccccc3)N(C)C)c2)c1 (stereo unspecified) | -6.04% |
| COc1ccc(-c2cc(C(=O)n3cnc4ccccc43)c3ccccc3n2)cc1 | -11.1% |
| COc1cc(C=C(OC(C)=O)c2ccc3c(c2)OCO3)cc(OC)c1OC | 17.2% |
| CC12CN(Cc3ccccc3)CC(C)(CN(Cc3ccccc3)C1)C2=NO | 38.2% (active) |
